Reference: PubChem BioAssay AID1159580 (chemical genetic matrix, 2015)
Values joined by “and” are separate entries in the source; they are usually repeats but may differ in a detail not shown here. Equal entries are not always repeated. About 2,000 (36%) of roughly 5,500 compounds were called active. Another 18% or so got no clear call; they are omitted. No stated cut-off is given here; in the data, active means normalized growth mostly below about 0.91 (no sharp cut-off); inconclusive means no clear call, values can overlap the other calls; inactive means mostly above about 0.92. Some of the results follow.

Assay: chemical genetic growth profiling, strain panel (AID 1159580);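 further: tested at 20 µM; growth read once vehicle control cultures reached saturation at 30 °C; 1 = growth at the plate median or of vehicle wells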
Details: growth OD

Measured: normalized growth

CCCNC(C)C(=O)Nc1ccccc1C (stereo unspecified)
inactive: S. cerevisiae deletion strains, locus YJR066W, strain TOR1, stronger effect = lower value 0.979 | S. cerevisiae deletion strains, locus YJR075W, strain HOC1, stronger effect = lower value 1.01 | S. cerevisiae deletion strains, locus YKL009W, strain mrt4, stronger effect = lower value 1 | S. cerevisiae deletion strains, locus YKL068W, stronger effect = lower value 0.99 | S. cerevisiae deletion strains, locus YKL085W, strain MDH1 (second series), stronger effect = lower value 1 | S. cerevisiae deletion strains, locus YKL085W, strain MDH1, stronger effect = lower value 1 | S. cerevisiae deletion strains, locus YKL160W, strain elf1, stronger effect = lower value 1.01 | S. cerevisiae deletion strains, locus YKL190W, strain CNB1, stronger effect = lower value 1 | S. cerevisiae deletion strains, locus YKR001C, strain vps1, stronger effect = lower value 1 | S. cerevisiae deletion strains, locus YKR026C, strain gcn3, stronger effect = lower value 1 | S. cerevisiae deletion strains, locus YKR091W, strain srl3, stronger effect = lower value 1 | S. cerevisiae deletion strains, locus YLL001W, strain dnm1, stronger effect = lower value 1.01 | S. cerevisiae deletion strains, locus YLL026W, stronger effect = lower value 1.01 | S. cerevisiae deletion strains, locus YLL041C, strain sdh2, stronger effect = lower value 0.997 | S. cerevisiae deletion strains, locus YLR027C, strain aat2, stronger effect = lower value 1.01 | S. cerevisiae deletion strains, locus YLR039C, strain RIC1, stronger effect = lower value 1.03 | S. cerevisiae deletion strains, locus YLR058C, strain SHM2, stronger effect = lower value 1.01 | S. cerevisiae deletion strains, locus YLR102C, strain apc9, stronger effect = lower value 0.989 | S. cerevisiae deletion strains, locus YLR113W, strain HOG1, stronger effect = lower value 1.09 | S. cerevisiae deletion strains, locus YLR221C, strain rsa3, stronger effect = lower value 0.988 | S. cerevisiae deletion strains, locus YLR258W, strain gsy2, stronger effect = lower value 0.999 | S. cerevisiae deletion strains, locus YLR262C, strain YPT6 (second series), stronger effect = lower value 1.02 | S. cerevisiae deletion strains, locus YLR262C, strain YPT6, stronger effect = lower value 1.07 | S. cerevisiae deletion strains, locus YLR268W, strain sec22, stronger effect = lower value 0.989 | S. cerevisiae deletion strains, locus YLR320W, strain mms22, stronger effect = lower value 1.01 | S. cerevisiae deletion strains, locus YLR330W, strain CHS5, stronger effect = lower value 1.01 | S. cerevisiae deletion strains, locus YLR342W, strain FKS1 (second series), stronger effect = lower value 0.996 | S. cerevisiae deletion strains, locus YLR342W, strain FKS1, stronger effect = lower value 1.01 | S. cerevisiae deletion strains, locus YLR357W, strain rsc2, stronger effect = lower value 0.981 | S. cerevisiae deletion strains, locus YLR370C, strain arc18, stronger effect = lower value 1.01 | S. cerevisiae deletion strains, locus YLR371W, strain rom2, stronger effect = lower value 0.983 | S. cerevisiae deletion strains, locus YLR384C, strain iki3, stronger effect = lower value 1.01 | S. cerevisiae deletion strains, locus YLR418C, strain cdc73, stronger effect = lower value 0.967 | S. cerevisiae deletion strains, locus YML016C, strain PPZ1, stronger effect = lower value 1.01 | S. cerevisiae deletion strains, locus YML032C, strain rad52, stronger effect = lower value 0.987 | S. cerevisiae deletion strains, locus YML120C, strain ndi1, stronger effect = lower value 1 | S. cerevisiae deletion strains, locus YML124C, strain tub3, stronger effect = lower value 0.989 | S. cerevisiae deletion strains, locus YMR058W, strain fet3, stronger effect = lower value 1 | S. cerevisiae deletion strains, locus YMR078C, strain ctf18, stronger effect = lower value 0.993 | S. cerevisiae deletion strains, locus YMR125W, strain sto1, stronger effect = lower value 1.02 | S. cerevisiae deletion strains, locus YMR129W, stronger effect = lower value 1 | S. cerevisiae deletion strains, locus YMR205C, strain PFK2, stronger effect = lower value 1 | S. cerevisiae deletion strains, locus YMR223W, strain ubp8, stronger effect = lower value 0.972 | S. cerevisiae deletion strains, locus YMR231W, strain pep5, stronger effect = lower value 1.01 | S. cerevisiae deletion strains, locus YMR263W, strain SAP30, stronger effect = lower value 1 | S. cerevisiae deletion strains, locus YMR307W, strain GAS1, stronger effect = lower value 0.949 | S. cerevisiae deletion strains, locus YNL067W, strain RPL9B, stronger effect = lower value 1.02 | S. cerevisiae deletion strains, locus YNL071W, strain lat1, stronger effect = lower value 1 | S. cerevisiae deletion strains, locus YNL153C, strain GIM3, stronger effect = lower value 0.963 | S. cerevisiae deletion strains, locus YNL175C, strain NOP13, stronger effect = lower value 1.01 | S. cerevisiae deletion strains, locus YNL183C, strain NPR1, stronger effect = lower value 1 | S. cerevisiae deletion strains, locus YNL197C, strain WHI3, stronger effect = lower value 1.04 | S. cerevisiae deletion strains, locus YNL209W, strain ssb2, stronger effect = lower value 1 | S. cerevisiae deletion strains, locus YNL224C, strain SQS1, stronger effect = lower value 0.989 | S. cerevisiae deletion strains, locus YNL233W, strain BNI4, stronger effect = lower value 1.03 | S. cerevisiae deletion strains, locus YNL248C, strain rpa49, stronger effect = lower value 1.01 | S. cerevisiae deletion strains, locus YNL250W, strain rad50, stronger effect = lower value 0.983 | S. cerevisiae deletion strains, locus YNL271C, strain bni1, stronger effect = lower value 0.996 | S. cerevisiae deletion strains, locus YNL298W, strain CLA4, stronger effect = lower value 0.985 | S. cerevisiae deletion strains, locus YNL307C, strain MCK1, stronger effect = lower value 0.998 | S. cerevisiae deletion strains, locus YNL322C, strain KRE1 (second series), stronger effect = lower value 1 | S. cerevisiae deletion strains, locus YNL322C, strain KRE1, stronger effect = lower value 1 and 1.02 | S. cerevisiae deletion strains, locus YNR049C, strain mso1, stronger effect = lower value 1.01 | S. cerevisiae deletion strains, locus YNR052C, strain pop2, stronger effect = lower value 0.998 | S. cerevisiae deletion strains, locus YOL006C, strain TOP1, stronger effect = lower value 1.04 | S. cerevisiae deletion strains, locus YOL012C, strain htz1 0.66 | S. cerevisiae deletion strains, locus YOL147C, strain pex11, stronger effect = lower value 0.979 | S. cerevisiae deletion strains, locus YOR001W, strain rrp6, stronger effect = lower value 0.994 | S. cerevisiae deletion strains, locus YOR061W, strain CKA2, stronger effect = lower value 1.02 | S. cerevisiae deletion strains, locus YOR069W, strain VPS5, stronger effect = lower value 1 | S. cerevisiae deletion strains, locus YOR070C, strain gyp1, stronger effect = lower value 1 | S. cerevisiae deletion strains, locus YOR080W, strain dia2, stronger effect = lower value 0.999 | S. cerevisiae deletion strains, locus YOR083W, strain WHI5 (second series), stronger effect = lower value 1.01 | S. cerevisiae deletion strains, locus YOR083W, strain WHI5, stronger effect = lower value 1 | S. cerevisiae deletion strains, locus YOR106W, strain vam3, stronger effect = lower value 1 | S. cerevisiae deletion strains, locus YOR136W, strain idh2, stronger effect = lower value 0.992 | S. cerevisiae deletion strains, locus YOR144C, strain elg1, stronger effect = lower value 0.977 | S. cerevisiae deletion strains, locus YOR184W, strain ser1, stronger effect = lower value 0.968 | S. cerevisiae deletion strains, locus YOR231W, strain MKK1, stronger effect = lower value 1.09 | S. cerevisiae deletion strains, locus YOR265W, strain rbl2, stronger effect = lower value 1.01 | S. cerevisiae deletion strains, locus YOR270C, strain vph1, stronger effect = lower value 0.987 | S. cerevisiae deletion strains, locus YOR290C, strain snf2, stronger effect = lower value 0.992 | S. cerevisiae deletion strains, locus YOR316C, strain cot1, stronger effect = lower value 0.998 | S. cerevisiae deletion strains, locus YPL051W, strain arl3, stronger effect = lower value 1 | S. cerevisiae deletion strains, locus YPL055C, strain LGE1, stronger effect = lower value 1 | S. cerevisiae deletion strains, locus YPL078C, strain atp4, stronger effect = lower value 0.999 | S. cerevisiae deletion strains, locus YPL106C, strain sse1, stronger effect = lower value 0.989 | S. cerevisiae deletion strains, locus YPL240C, strain hsp82, stronger effect = lower value 1.01 | S. cerevisiae deletion strains, locus YPL241C, strain CIN2, stronger effect = lower value 1.01 | S. cerevisiae deletion strains, locus YPL256C, strain CLN2, stronger effect = lower value 1.09 | S. cerevisiae deletion strains, locus YPR119W, strain clb2, stronger effect = lower value 0.99 | S. cerevisiae deletion strains, locus YPR141C, strain kar3, stronger effect = lower value 0.984 | S. cerevisiae deletion strains, locus YPR163C, strain tif3, stronger effect = lower value 0.99 | S. cerevisiae deletion strains, locus YPR167C, strain met16, stronger effect = lower value 0.994 | S. cerevisiae deletion strains, strain wtn01, stronger effect = lower value 0.993 | S. cerevisiae strains, strain wild type, stronger effect = lower value 1.01
